Among the data in PubChem BioAssay AID2129 (The Scripps Research Institute Molecular Screening Center, 2009) are inhibition values, retold here.

For orientation: inhibition means the change of the read-out against control, counted positive when it falls.

Hit rate of the full screen: of about 320,000 compounds, about 2,200 (0.69%) were called active. For the sample, actives were picked, then their nearest neighbours and some compounds at random. A number with no mark means an inactive call.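 How the source made its calls: active means inhibition above the mean of all tested compounds plus 3 SD, cutoff set per campaign (cut at about 30% in these data); inactive means the rest.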

This experiment deals with Bcl-2-like protein 1 (Homo sapiens) (UniProt Q07817). Nature of the experiment: inhibitors of human Bcl-xL, primary screen, biochemical, fluorescence polarization, HTS (AID 2129).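 Further: 0% = DMSO wells and 100% = unlabeled Bim-BH3 peptide competitor; inhibitors lower millipolarization by displacing the labeled peptide.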 Conditions: GST-Bcl-xL / FITC-Bim BH3 peptide fluorescence polarization; at 10.9 µM; stronger effect = higher value. For orientation: In fluorescence polarisation assays a small probe gives low polarisation when free and higher when bound to something large.
Chain of Bcl-2-like protein 1 (Homo sapiens) (Q07817 whole entry, looked up): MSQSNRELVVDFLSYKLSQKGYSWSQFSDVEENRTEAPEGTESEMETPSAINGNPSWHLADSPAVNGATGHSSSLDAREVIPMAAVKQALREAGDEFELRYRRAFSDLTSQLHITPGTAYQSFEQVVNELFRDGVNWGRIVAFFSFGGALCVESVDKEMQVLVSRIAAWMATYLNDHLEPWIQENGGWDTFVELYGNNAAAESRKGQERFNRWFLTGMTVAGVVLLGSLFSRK
Consider `O=C(COC(=O)c1ccco1)NCc1ccc(Cl)cc1`, for which the inhibition was 3.7%.

Consider `CCc1nnc(SCc2cccc(F)c2)nc1CC`, for which the inhibition is 1.39%.

Take `CCCCCN(C(=O)NC(=O)Nc1ccccc1C)S(C)(=O)=O`: the inhibition is 2.62%.

`CC(C)(C)CC(C)(C)NCC(O)COCCOc1ccc(Br)cc1` (configuration not stated): the inhibition was -1.57%.

As to `COCCOC(=O)c1sc(=S)n(CCOC)c1N`, the inhibition was 90.3% (active).

As to `Cc1cc(F)ccc1N1CCC(N2CCN(C)C(CCO)C2)CC1` (configuration not stated), the inhibition was 8.78%.

`COC(=O)CCCC1=CC2=CC(=O)C(C)(OC(=O)c3cccs3)C(=O)C2=CN1CC(C)C` (configuration not stated): the inhibition is 8.79%.

`COC(=O)c1ccc(SCc2ccccc2)nc1`: the inhibition was 6.87%.

Regarding `O=c1[nH]c(-c2ccccc2)c(-c2ccccc2)[nH]1`, the inhibition is 1.54%.

Regarding `COc1ccc(CN(C)Cc2nc3cc(OC)c(OC)cc3c(=O)[nH]2)c(OC)c1`, the inhibition is 85.4% (active).

In the case of `Cc1cc(C)cc(NC(=O)NCc2ccccn2)c1`, the inhibition was 0.71%.

For the molecule `CN(C)S(=O)(=O)c1ccc(Cl)c(NC(=O)COC(=O)CC(NC(N)=O)c2ccc(Cl)cc2)c1` (configuration not stated), the inhibition is -5.65%.

With `CN(C)[C@@H]1C(=O)C(C(N)=O)=C(O)[C@@]2(O)C(=O)C3=C(O)c4c(O)ccc(Cl)c4[C@@H](O)[C@H]3C[C@@H]12`, the inhibition is 15.2%.

For the molecule `CCOc1ccc(C2C3=C(CCCC3=O)N(CC(=O)O)C3=C2C(=O)CCC3)cc1`, the inhibition was 6.72%.

On to `Cc1ccc(S(=O)(=O)C(C#N)c2nc3ccccc3nc2N2CCCC2)cc1C` (configuration not stated), for which the inhibition is 87.6% (active).

Regarding `COc1ccccc1NC(=O)C[n+]1ccccc1`, the inhibition was -1.13%.

For `COCCn1c(N)c(NCc2ccccc2)c(=O)[nH]c1=O`, the inhibition was 64.6% (active).

For `CCOc1ccc(-n2c(SCC(=O)NC3CCS(=O)(=O)C3)nnc2-c2cccnc2)cc1` (configuration not stated), the inhibition was -6.49%.

As to `COc1ccc(CN2CCCC(N3CCc4ccccc4C3)C2)c(O)c1` (configuration not stated), the inhibition is -3.09%.

With `CC(C)CN(C(=O)CSc1ncnc2sccc12)C1CCS(=O)(=O)C1` (configuration not stated), the inhibition is 0.66%.

`Cc1cccc(OCC(=O)NCC(=O)N/N=C/c2ccc(N(C)C)cc2)c1`: the inhibition is 2.63%.

With `Cc1ccccc1-n1c(SCC(=O)Nc2cccc3ccccc23)nc(O)cc1=O`, the inhibition is -0.46%.

For `CN(CC(=O)Nc1ccc(Cl)c(C(F)(F)F)c1)C(=O)CCC(=O)c1ccccc1`, the inhibition is 45.3% (active).

For the molecule `CCCc1cc(=O)[nH]c(SCC(=O)c2c(N)n(CC(C)C)c(=O)n(C)c2=O)n1`, the inhibition was -0.53%.

On to `Cc1nc2cc(NC(=O)NCc3ccccc3)ccc2o1`, for which the inhibition is -3.22%.

Regarding `CCN(CC)c1ccc2oc(=O)c(C)nc2c1`, the inhibition was 31.2% (active).

Turning to `Nc1cc(N2CCCCCC2)c2nonc2c1[N+](=O)[O-]`, the inhibition is 53.6% (active).

For `O=C(c1cc(=O)c2ccccc2o1)N1CCN(c2ccccc2)CC1`, the inhibition was -0.91%.

For `CCn1c2c(c3ccc(OC)cc31)CCCC2=O`, the inhibition is 5.26%.

For the molecule `CSc1ccc(CN2C(=O)NC3(CCCCCC3)C2=O)cc1`, the inhibition is 0.37%.

Turning to `CCOC(=O)c1ccccc1CN1C(=O)c2ccccc2S1(=O)=O`, the inhibition is 4.12%.

As to `O=C(NC1CCCCC1)N1CCc2[nH]c3ccccc3c2C1`, the inhibition was 16.5%.

With `COc1ccc(NS(=O)(=O)c2ccc(F)cc2F)cn1`, the inhibition was 3.96%.

Turning to `CCCN1CC=C2C(C#N)=C(N)C(C#N)(C#N)C(c3cc(OC)ccc3OC)C2C1` (configuration not stated), the inhibition was 68.3% (active).

With `C=CCN(C(=O)Nc1ccc2oc(C)nc2c1)c1ccccc1`, the inhibition is 13.5%.

For `Cc1cc2c(C)nc(N/N=C/c3ccccc3)nc2o1`, the inhibition was 2.89%.

Consider `Cc1ccc(-n2c(C)cc(/C=C(\C#N)C(=O)NCC3CCCO3)c2C)cc1` (configuration not stated), for which the inhibition is -0.52%.

For the molecule `O=C(O)/C=C/c1ccc(S(=O)(=O)N2CCCCCC2)cc1`, the inhibition is -3.18%.

`CC(=O)N1c2ccc(S(=O)(=O)N3CCC(C(=O)NC4CCCC(C)C4C)CC3)cc2CC1C` (configuration not stated): the inhibition was 0.13%.

As to `COc1ccccc1/C=C/C=N/n1c(-c2ccc(Cl)cc2Cl)n[nH]c1=S`, the inhibition was -7.95%.

As to `Cc1ccccc1CSCCNC(=O)c1ccc(Cl)c(S(=O)(=O)N2CCOCC2)c1`, the inhibition was 3%.

With `Cc1cc(C(=O)NC2CCN(Cc3ccccc3)CC2)n[nH]1`, the inhibition was 1.91%.

As to `CN(CCOc1ccccc1)C(=O)c1cc(-c2ccco2)nc2ccccc12`, the inhibition is 30.5% (active).

In the case of `COc1cc(C(=O)N2C(=O)c3cccc(N)c3C2=O)cc(OC)c1OC`, the inhibition was 11.8%.

Consider `C/C(=N\Nc1ncc(Cl)cc1Cl)c1ccc(S(=O)(=O)NCc2ccco2)cc1`, for which the inhibition is 3.34%.

In the case of `Cn1cnnc1SCc1nnc(-c2ccccc2Br)o1`, the inhibition was 2.35%.

Take `COc1cc(/C=C2\CCCc3c2nc2ccccc2c3C(=O)O)cc(Cl)c1O`: the inhibition was 9.54%.

Take `COc1cc(CN(C)Cc2nc3cc(C(F)(F)F)ccc3c(=O)[nH]2)ccc1OC(F)F`: the inhibition is -2.06%.

As to `O=C(CSc1nc2ccccc2c(=O)n1-c1ccc(F)cc1)NC1CC1`, the inhibition is 6.71%.

For `COc1ccc2c(c1)CCc1cn3ncc(C#N)c3nc1-2`, the inhibition was 5.65%.

Regarding `O=C(O)CC(c1ccccc1F)N1Cc2ccccc2C1=O` (configuration not stated), the inhibition is -0.17%.

On to `CCCn1c(C2CCCN2c2nc(-c3ccc(C)cc3)cs2)nc2cc(Cl)c(N3CCCCC3)cc21` (configuration not stated), for which the inhibition is 76.7% (active).

Consider `CCCn1c(C2CCCN2c2nc(-c3ccc(OC)cc3)cs2)nc2ccccc21` (configuration not stated), for which the inhibition was 7.05%.

`O=C(CSc1nnc(SCc2ccc(Cl)cc2)s1)N/N=C/c1ccccc1Cl`: the inhibition is -6.66%.

Consider `[O-][n+]1c2c(nn1-c1ccc(Cl)c(Cl)c1)-c1nonc1CC2`, for which the inhibition is -0.16%.

For `O=C(N1CCCCC1)N1CCN(C(=O)N2CCCCC2)CC1`, the inhibition was 6.91%.

In the case of `COc1ccc(C(=O)COC(=O)CNC(=O)c2cccs2)cc1Br`, the inhibition was 5.14%.

With `CCOc1ccc(N2C(=O)Nc3ccccc3C2(O)C(=O)NCc2ccco2)cc1` (configuration not stated), the inhibition was 2.5%.

Take `Cc1nn(C(C)(C)C)c(OC(=O)CC(C)C)c1S(=O)(=O)c1ccccc1`: the inhibition was 2.54%.

Consider `COc1cc2nc(CN(C)Cc3ccc(F)cc3)[nH]c(=O)c2cc1OC`, for which the inhibition was -1.08%.

On to `C=CCOc1cccc(C2C(C(=O)c3ccc(C)o3)=C(O)C(=O)N2CCCn2ccnc2)c1` (configuration not stated), for which the inhibition was 0.01%.

Turning to `COc1ccc(NC(=O)c2sccc2SCC#N)cc1`, the inhibition was 8.42%.
